Experimental data from PubChem BioAssay AID1159580 (chemical genetic matrix, 2015).
Values joined by “and” are separate entries in the source; they are usually repeats but may differ in a detail not shown here. Equal entries are not always repeated. The campaign covered roughly 5,500 compounds. About 2,000 (36%) were called active. Roughly 18% stayed inconclusive and do not appear here. Rule as the data show it: active = normalized growth mostly below about 0.91 (no sharp cut-off); inconclusive = no clear call, values can overlap the other calls; inactive = mostly above about 0.92. Some of the results follow.

Assay: chemical genetic growth profiling, strain panel (AID 1159580);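 also: tested at 20 µM; growth read once vehicle control cultures reached saturation at 30 °C; 1 = growth at the plate median or of vehicle wells; lower values mean less growth of the strain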
Settings: S. cerevisiae deletion strains, growth OD

Measured: normalized growth

C/C=C(/C)C(=O)O[C@@H]1[C@H](OC(C)=O)[C@@]2(CO)C(CC1(C)C)C1=CCC3[C@@]4(C)CC[C@H](O[C@@H]5O[C@H](C(=O)O)[C@@H](O[C@@H]6O[C@H](CO)[C@@H](O)[C@H](O)[C@H]6O)[C@H](O)[C@H]5O[C@@H]5O[C@H](CO)[C@@H](O)[C@H](O)[C@H]5O)[C@](C)(CO)C4CC[C@@]3(C)[C@]1(C)C[C@H]2O (some centres not stated)
inactive: locus YAL021C, strain ccr4, stronger effect = lower value 1.01 | locus YAL026C, strain drs2, stronger effect = lower value 0.983 | locus YAL030W, strain snc1, stronger effect = lower value 0.987 | locus YBL061C, strain skt5, stronger effect = lower value 0.983 | locus YBR009C, strain hhf1, stronger effect = lower value 0.938 | locus YBR021W, strain FUR4, stronger effect = lower value 0.989 | locus YBR023C, strain chs3, stronger effect = lower value 0.992 | locus YBR171W, strain sec66, stronger effect = lower value 0.996 | locus YBR229C, strain ROT2, stronger effect = lower value 1.01 | locus YBR231C, strain swc5, stronger effect = lower value 0.979 | locus YBR279W, strain paf1, stronger effect = lower value 0.989 | locus YCL011C, strain gbp2, stronger effect = lower value 0.986 | locus YCL016C, strain dcc1, stronger effect = lower value 0.994 | locus YCL029C, strain bik1, stronger effect = lower value 1.03 | locus YCL061C, strain MRC1, stronger effect = lower value 0.981 | locus YCL069W, strain vba3, stronger effect = lower value 0.987 | locus YCR088W, strain abp1, stronger effect = lower value 0.989 | locus YDL005C, strain med2, stronger effect = lower value 0.982 | locus YDL035C, strain GPR1, stronger effect = lower value 1.02 | locus YDL040C, strain nat1, stronger effect = lower value 0.973 | locus YDL074C, strain BRE1, stronger effect = lower value 0.999 | locus YDL101C, strain DUN1, stronger effect = lower value 1.02 | locus YDL185W, strain tfp1, stronger effect = lower value 1.02 | locus YDL192W, strain arf1, stronger effect = lower value 1.02 | locus YDR001C, strain nth1, stronger effect = lower value 0.981 | locus YDR069C, strain doa4, stronger effect = lower value 0.982 | locus YDR101C, strain arx1, stronger effect = lower value 1.01 | locus YDR137W, strain rgp1, stronger effect = lower value 0.975 | locus YDR159W, strain sac3, stronger effect = lower value 0.96 | locus YDR162C, strain NBP2, stronger effect = lower value 1.02 | locus YDR195W, strain ref2 0.929 | locus YDR297W, strain sur2, stronger effect = lower value 0.993 | locus YDR318W, strain mcm21, stronger effect = lower value 1.03 | locus YDR334W, strain swr1, stronger effect = lower value 0.985 | locus YDR335W, strain msn5, stronger effect = lower value 0.989 | locus YDR388W, stronger effect = lower value 1.02 | locus YDR392W, strain spt3, stronger effect = lower value 0.874 | locus YDR502C, strain sam2, stronger effect = lower value 1.02 | locus YEL003W, strain gim4, stronger effect = lower value 0.992 | locus YEL037C, strain rad23, stronger effect = lower value 0.991 | locus YEL061C, strain CIN8 (second series), stronger effect = lower value 0.987 | locus YEL061C, strain CIN8, stronger effect = lower value 1.01 | locus YER015W, strain faa2, stronger effect = lower value 0.983 | locus YER016W, strain bim1, stronger effect = lower value 0.991 | locus YER110C, stronger effect = lower value 1.03 | locus YER111C, strain swi4, stronger effect = lower value 0.968 | locus YER155C, strain BEM2 (second series), stronger effect = lower value 0.997 | locus YER155C, strain BEM2, stronger effect = lower value 0.999 | locus YER167W, strain BCK2, stronger effect = lower value 1.01 | locus YFR010W, strain ubp6, stronger effect = lower value 0.991 | locus YGL078C, strain dbp3, stronger effect = lower value 1.02 | locus YGL086W, strain mad1, stronger effect = lower value 1.03 | locus YGL167C, strain pmr1, stronger effect = lower value 0.987 | locus YGL173C, strain kem1, stronger effect = lower value 0.966 | locus YGL227W, strain vid30, stronger effect = lower value 0.982 | locus YGL240W, strain doc1, stronger effect = lower value 0.97 | locus YGL248W, strain PDE1, stronger effect = lower value 1.01 | locus YGL253W, strain hxk2, stronger effect = lower value 0.974 | locus YGR135W, strain pre9, stronger effect = lower value 1.01 | locus YGR252W, strain gcn5, stronger effect = lower value 0.965 | locus YHR013C, strain ard1, stronger effect = lower value 0.965 | locus YHR027C, strain rpn1, stronger effect = lower value 0.992 | locus YHR030C, strain SLT2, stronger effect = lower value 1.01 and 0.987 | locus YHR079C, strain IRE1 (second series), stronger effect = lower value 1.03 | locus YHR079C, strain IRE1, stronger effect = lower value 0.972 | locus YHR094C, strain hxt1, stronger effect = lower value 1.03 | locus YHR129C, strain ARP1, stronger effect = lower value 1.01 | locus YHR142W, strain chs7, stronger effect = lower value 1.01 | locus YHR200W, strain rpn10, stronger effect = lower value 1.01 | locus YIL066C, strain RNR3, stronger effect = lower value 1.01 | locus YIL073C, strain SPO22, stronger effect = lower value 1.15 | locus YIL125W, strain kgd1, stronger effect = lower value 1.02 | locus YIR030C, strain dcg1, stronger effect = lower value 1.03 | locus YJL092W, strain hpr5, stronger effect = lower value 0.989 | locus YJL095W, strain BCK1 (second series), stronger effect = lower value 0.992 | locus YJL095W, strain BCK1, stronger effect = lower value 1.02 and 0.969 | locus YJL115W, strain asf1, stronger effect = lower value 0.989 | locus YJL129C, strain trk1, stronger effect = lower value 0.984 | locus YJL134W, strain LCB3, stronger effect = lower value 1 | locus YJL154C, strain vps35, stronger effect = lower value 0.987 | locus YJL164C, strain tpk1, stronger effect = lower value 1.01 | locus YJL166W, strain qcr8, stronger effect = lower value 1 | locus YJL168C, strain set2, stronger effect = lower value 1.01 | locus YJL187C, strain SWE1 (second series), stronger effect = lower value 1.02 | locus YJL187C, strain SWE1, stronger effect = lower value 0.996 | locus YJR043C, strain POL32, stronger effect = lower value 0.99 | locus YJR066W, strain TOR1, stronger effect = lower value 1.01
